This is an account of results in PubChem BioAssay (NCATS).

Each structure is given as a SMILES string. Records with an inconclusive call do not appear. Calls of active or inactive are those of the source. Unless noted, calls follow the shape of the dose curve; as a rule, active = well fitted curve in the direction sought with a large enough effect; inconclusive = small, poorly fitted or top-dose-only effect, or another doubt; inactive = no such curve, though single readings can be large; an effect the other way counts as inactive or inconclusive.

Assay [1] addresses Lysosomal acid glucosylceramidase (Homo sapiens) (UniProt P04062). The assay can be described thus: Glucocerebrosidase-p2 (AID 348; in the data active = potency below about 10 µM; also: potency is read from the fitted curve at half-maximal effect). Particulars: purified GBA, blue fluorogenic substrate, 40 min. An outline of the steps: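 Compounds titrated from 0.6 nM upwards against 0.2 nM enzyme in pH 5.9 citric acid/KH2PO4, taurocholate, tween-20; blue fluorogenic substrate 80 uM, 40 min room temperature, stopped and read Ex 365/Em 440 for AC50.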

In assay [2] the target is Cytochrome P450 1A2 (Homo sapiens) (UniProt P05177). The assay can be described thus: p450-cyp1a2 (AID 410; calls by dose curve; also: potency is read from the fitted curve at half-maximal effect;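 as to activity change, negative = inhibition: -100% = full effect of reference inhibitor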). Particulars: recombinant CYP1A2, luciferin-ME demethylation, luminescence; series mostly up to 57 µM. The method, boiled down: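 Luminescent readout of luciferin formed from Luciferin-ME by human CYP1A2; data normalized against complete inhibition by 57 uM furafylline. Enzyme 20nM, substrate 100uM at Km, 100mM KPO4 buffer, 60 min reaction at room temperature.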

Assay [3] is described as follows: Stat Signaling Pathway (AID 446; active = well fitted curve in either direction with a large enough effect, not every such curve was filed as active;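 also: ME-180 cervical cancer cells given 40 pM IL-6 alongside compound; SIE-controlled beta-lactamase reporter measured as 460/530 nm FRET emission ratio; % is scaled to controls: 0 for no effect and ±100 for the full control effect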). The conditions noted are these: ME-180 SIE beta-lactamase reporter, IL-6 stimulated, 5 h; at 7.69 µM (top of the series) unless noted. An outline of the steps: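 ME-180 SIE-bla cells; overnight plating; cpd + IL-6 40 pM, 5 h, 37 C; LiveBLAzer 2.5 h RT; 460/530 nm emission ratio. Normalized to 300 pM IL-6 and 125 nM JAK inhibitor controls.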

Assay [4] has as its target Glucocorticoid receptor (Homo sapiens) (UniProt P04150). The assay can be described thus: GR-GFP Redistribution (AID 450;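 active = compounds whose dose series gives a full or clear partial fitted curve of increased nuclear translocation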; also: potency is read from the fitted curve at half-maximal effect). The conditions noted are these: U2OS GR-GFP nuclear translocation, laser cytometry, 2 h.
For assay [5] the target is unchanged. Kind of assay: GR-EFC Redistribution (AID 451; calls by dose curve; also: potency is read from the fitted curve at half-maximal effect). The conditions noted are these: CHO-K1 GR-EFC translocation, beta-gal luminescence, 2 h. The method, boiled down:
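CHO-K1 cells expressing nuclear EA and GR-ED fragments of b-gal; compounds titrated up to 46 uM final, 2 h at 37 C. GR nuclear translocation read as complemented b-gal luminescence after 1 h RT detection.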

Assay [6] addresses Mitogen-activated protein kinase 10 (Mus musculus) (UniProt Q61831). Kind of assay: JNK3 AlphaScreen Assay (AID 530; active = well fitted curve in either direction with a large enough effect, not every such curve was filed as active;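 also: kinase came from lysate of stimulated human HepG2 cells; signal reports phosphorylation of biotinylated GST-cJun 1-79 at Ser73 with 10 µM ATP; % is scaled to controls: 0 for no effect and ±100 for the full control effect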). Particulars: JNK3 lysate, c-Jun phosphorylation; series mostly up to 57.1 µM. The method, boiled down:
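Pre-activated (IL-1β/TNFα) JNK3 in HepG2 lysates phosphorylates biotin-GST-cJun(1-79), 10 uM ATP; anti-phospho-cJun(Ser73) AlphaScreen read at room temperature, pH 7.6 Tris buffer. Compounds pre-incubated 15 min as titrations.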

The target in assay [7] is 3',5'-cyclic-AMP phosphodiesterase 4B (Homo sapiens) (UniProt Q07343). Kind of assay: qHTS Assay for Inhibitors of PDE-IV (AID 607; active = well fitted activation curve with a large enough effect in the main read-out, with a control signal flat, not every such curve was filed as active; also: % of control where 0% means no effect). Particulars: HEK293 ACTOne CNG channel cells, membrane potential fluorescence; series mostly up to 22.9 µM. An outline of the steps:
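ACTOne HEK293 cells carry a modified cAMP-gated CNG channel and express endogenous PDE4; plated 1000 cells/well, compounds up to 22.9 uM final. Membrane-potential dye fluorescence (ex 535/em 590) was read; parental cells received 10 uM forskolin + 100 uM RO 20-1724.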
In general terms: In qHTS, concentration-response curves come from the screen itself.

The target of assay [8] is Cytochrome P450 3A4 (Homo sapiens) (UniProt P08684). Kind of assay: qHTS Assay for Inhibitors and Substrates of Cytochrome P450 3A4 (AID 884). Also: potency is read from the fitted curve at half-maximal effect; nearly all actives have a fitted effect of over 50% in size. Particulars: recombinant CYP3A4, Luciferin-PPXE luminescence; series mostly up to 57.1 µM. An outline of the steps: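 20 nM human CYP3A4 with 25 uM Luciferin-PPXE (at KM) in 200 mM KPO4, preincubated 10 min with compound; NADPH regeneration started a 60 min RT reaction. Luciferin detected by luminescence, normalized to 57 uM ketoconazole as full inhibition.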

The target is the same in assay [9]. Kind of assay: qHTS Assay for Activators of Cytochrome P450 3A4 (AID 885). Also: nearly all actives have a fitted effect of over 65% in size. The conditions noted are these: recombinant CYP3A4, Luciferin-PPXE luminescence, 60 min; series mostly up to 57.1 µM. An outline of the steps: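 20nM CYP3A4 + 25uM Luciferin-PPXE (=KM), 200mM KPO4; cpd 10 min RT; NADPH regen, 60 min RT; stop w/ detection buffer, 20 min; luminescence. Normalized to 57 uM ketoconazole.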

Assay [10] can be described thus: Confirmation and Secondary Assay for Modulators of Hemoglobin Beta Chain Splicing at IVS2 654 locus (AID 910).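 Also: HeLa cells stably carrying EGFP split by mutant beta-globin IVS2-654 intron; % of control where 0% means no effect.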 The conditions noted are these: HeLa EGFP-654 splicing reporter, GFP fluorescence, 48 h; series mostly up to 38.3 µM. The method, boiled down:
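HeLa cells stably expressing EGFP interrupted by β-globin IVS2-654 intron, seeded overnight in Opti-MEM/2% FCS, then treated 2 days at 37 °C. Restored splicing read as total peak GFP intensity per well by laser scanning cytometry (488 nm excitation, 500–520 nm emission); 500 nM antisense PNA as control.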

Assay [11] can be described thus: Confirmation and Secondary Assay for Modulators of Hemoglobin Beta Chain Splicing at IVS2 705 locus (AID 930).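 Also: HeLa cells stably expressing the EGFP-705 splicing reporter; GFP fluorescence per well restored by corrected splicing of the IVS2-705 intron in EGFP; % of control where 0% means no effect.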 Particulars: HeLa EGFP-705 splicing reporter, GFP fluorescence, 48 h; series mostly up to 38.3 µM. The method, boiled down: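 HeLa EGFP-705 reporter; 500 cells/well, o/n 37C 5% CO2; cpd 2 d; 488 ex/500-520 em laser scan; total peak GFP intensity/well. Ref: 500 nM […] antisense PNA.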

A short description of assay [12]: qHTS Assay for Lipid Storage Modulators (AID 1519; calls by dose curve). Particulars: Drosophila S3 cells, BODIPY lipid droplet/cell ratio, laser cytometry, cells loaded with oleic acid; for activity change, negative = inhibition: at 57.5 µM (top of the series). An outline of the steps: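 Cells seeded at 5,000 per well were treated with compounds over a concentration series and loaded with oleic acid (400 uM, as added). Lipid droplet fluorescence (488 nm excitation, 500-530 nm channel) was read by laser-scanning cytometry and normalized to 20 uM Triacsin C.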

The nature of assay [13]: Primary qHTS for small molecule stabilizers of the endoplasmic reticulum resident proteome: Secreted ER Calcium Modulated Protein (SERCaMP) assay (AID 1508630). Also: % is scaled to controls: 0 for no effect and ±100 for the full control effect. The conditions noted are these: SH-SY5Y GLuc-SERCaMP (Gaussia luciferase released on ER calcium loss) secretion, thapsigargin, luminescence; series mostly up to 38.4 µM. An outline of the steps: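 GLuc-SERCaMP-expressing SH-SY5Y cells, pretreated 16 h with compound, are challenged with thapsigargin to empty ER calcium stores; after 4 h, coelenterazine is added directly to the medium and luminescence is imaged.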

Assay [14] concerns the target Cytochrome P450 2C19 (Homo sapiens) (UniProt P33261). Kind of assay: qHTS Assay for Inhibitors and Substrates of Cytochrome P450 2C19 (AID 899). Also: potency is read from the fitted curve at half-maximal effect; nearly all actives have a fitted effect of over 60% in size. The conditions noted are these: recombinant CYP2C19, luciferin-H EGE luminescence; series mostly up to 57.1 µM. The method, boiled down:
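Luminescent read-out of luciferin formed from Luciferin-H EGE (10uM, equal to KM). Enzyme 5nM in 50mM KPO4; compound added, 10 min at 37C, then NADPH regenerating system for 60 min at 37C. Full inhibition defined by 57uM ketoconazole.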

A short description of assay [15]: AP1 Signaling Pathway (AID 357; active = well fitted curve in either direction with a large enough effect, not every such curve was filed as active; also: % is scaled to controls: 0 for no effect and ±100 for the full control effect). The conditions noted are these: ME-180 (cervical carcinoma) AP-1-bla reporter, EGF-induced, beta-lactamase ratio, 5 h; at 7.69 µM (top of the series) unless noted. An outline of the steps: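 Read-out was the 460nm/530nm emission ratio (excitation 405nm) after CCF4 loading for 2.5 hours at room temperature. Cells carried an AP-1-driven beta-lactamase reporter, were stimulated with EC50 EGF plus compound for 5 hours, and AC50 values came from titrations.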

Assay [16] in a line: NFAT Signaling Pathway (AID 444; active = well fitted curve in either direction with a large enough effect, not every such curve was filed as active). Particulars: Jurkat NFAT-bla M1, carbachol, beta-lactamase ratio, 5 h; at 7.69 µM (top of the series) unless noted. The method, boiled down: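 Jurkat cells with NFAT-driven β-lactamase reporter and co-expressed M1 receptor, stimulated with carbachol (final 1 uM, ~EC50), compound titration, 5 h at 37 °C. CCF4 loaded 1 h at RT; 460/530 nm ratio gave %activity and AC50.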

Assay [17] deals with Ubiquitin carboxyl-terminal hydrolase 1 (Homo sapiens) (UniProt O94782). The assay can be described thus: Inhibitors of USP1/UAF1: Pilot qHTS (AID 504865). Also: nearly all actives have a fitted effect of over 35% in size. Also: potency is read from the fitted curve at half-maximal effect. Particulars: purified USP1/UAF1, Ub-rhodamine cleavage fluorescence; series mostly up to 54.9 µM. An outline of the steps: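 USP1/UAF1 complex (1nM) preincubated with compound 15 min at room temperature, then Ub-Rho substrate (150nM final) added. Fluorescence read kinetically at 480/540 nm, 6 reads every 60 seconds. Buffer: 50mM HEPES pH 7.8, 0.5mM EDTA, 0.1 mg/ml BSA, 1mM TCEP, 0.01% Tween-20.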

[18] abbreviates: measured here: cell count channel max response.
[19] abbreviates: measured here: lipid channel max response.

Sequence of Glucocorticoid receptor (Homo sapiens) (P04150 whole entry, looked up): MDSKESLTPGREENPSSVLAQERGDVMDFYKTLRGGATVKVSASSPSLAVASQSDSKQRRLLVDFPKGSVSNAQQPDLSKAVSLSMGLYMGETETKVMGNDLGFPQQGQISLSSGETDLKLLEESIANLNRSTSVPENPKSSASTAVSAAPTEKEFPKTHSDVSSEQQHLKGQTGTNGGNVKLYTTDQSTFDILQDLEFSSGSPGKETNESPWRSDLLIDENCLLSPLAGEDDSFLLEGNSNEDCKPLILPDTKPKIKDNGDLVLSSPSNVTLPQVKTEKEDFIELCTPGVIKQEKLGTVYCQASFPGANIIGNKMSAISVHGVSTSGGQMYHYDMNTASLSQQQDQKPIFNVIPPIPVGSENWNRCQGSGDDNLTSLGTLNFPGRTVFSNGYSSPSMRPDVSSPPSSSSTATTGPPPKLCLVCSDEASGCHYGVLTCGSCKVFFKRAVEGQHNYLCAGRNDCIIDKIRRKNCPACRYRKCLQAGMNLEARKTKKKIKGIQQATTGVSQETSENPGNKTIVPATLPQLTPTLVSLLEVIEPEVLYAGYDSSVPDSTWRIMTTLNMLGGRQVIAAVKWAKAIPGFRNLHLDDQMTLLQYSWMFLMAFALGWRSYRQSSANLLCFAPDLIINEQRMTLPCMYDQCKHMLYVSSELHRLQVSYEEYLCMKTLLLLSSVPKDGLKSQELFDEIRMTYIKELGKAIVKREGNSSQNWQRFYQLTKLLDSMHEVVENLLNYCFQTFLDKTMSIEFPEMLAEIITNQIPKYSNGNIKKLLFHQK
Sequence of 3',5'-cyclic-AMP phosphodiesterase 4B (Homo sapiens) (Q07343 whole entry, looked up): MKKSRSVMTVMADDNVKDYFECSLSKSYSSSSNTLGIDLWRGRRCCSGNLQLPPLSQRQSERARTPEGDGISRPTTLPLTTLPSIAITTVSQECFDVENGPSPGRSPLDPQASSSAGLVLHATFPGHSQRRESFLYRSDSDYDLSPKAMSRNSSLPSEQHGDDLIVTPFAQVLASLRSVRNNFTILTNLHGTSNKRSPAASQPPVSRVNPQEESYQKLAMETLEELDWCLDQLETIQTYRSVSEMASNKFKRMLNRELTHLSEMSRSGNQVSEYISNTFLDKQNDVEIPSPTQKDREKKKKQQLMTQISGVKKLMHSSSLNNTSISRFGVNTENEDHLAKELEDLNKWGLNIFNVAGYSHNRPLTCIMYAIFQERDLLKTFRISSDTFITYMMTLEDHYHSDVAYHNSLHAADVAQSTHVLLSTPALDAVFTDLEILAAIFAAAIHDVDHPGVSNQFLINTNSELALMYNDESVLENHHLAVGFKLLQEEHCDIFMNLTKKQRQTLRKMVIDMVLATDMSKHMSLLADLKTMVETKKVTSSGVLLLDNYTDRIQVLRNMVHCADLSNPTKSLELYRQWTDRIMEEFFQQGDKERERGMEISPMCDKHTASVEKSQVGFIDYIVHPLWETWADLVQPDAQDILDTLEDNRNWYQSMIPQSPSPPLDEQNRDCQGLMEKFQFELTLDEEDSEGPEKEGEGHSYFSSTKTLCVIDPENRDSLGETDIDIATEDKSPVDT
Sequence of Cytochrome P450 3A4 (Homo sapiens) (P08684 whole entry, looked up): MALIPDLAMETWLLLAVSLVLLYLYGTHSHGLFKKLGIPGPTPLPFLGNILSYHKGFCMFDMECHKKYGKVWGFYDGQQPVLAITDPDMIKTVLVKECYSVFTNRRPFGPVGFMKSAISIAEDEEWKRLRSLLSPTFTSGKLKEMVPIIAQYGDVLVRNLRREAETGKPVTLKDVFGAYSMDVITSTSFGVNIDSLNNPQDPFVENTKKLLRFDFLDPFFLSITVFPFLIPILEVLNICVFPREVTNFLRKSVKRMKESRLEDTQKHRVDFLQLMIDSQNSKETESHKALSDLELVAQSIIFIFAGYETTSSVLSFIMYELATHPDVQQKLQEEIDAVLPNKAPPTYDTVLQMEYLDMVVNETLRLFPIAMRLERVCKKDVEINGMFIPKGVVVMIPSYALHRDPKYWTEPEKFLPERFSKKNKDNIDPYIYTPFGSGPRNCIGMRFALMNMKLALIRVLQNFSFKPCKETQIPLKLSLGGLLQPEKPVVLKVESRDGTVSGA
Sequence of Lysosomal acid glucosylceramidase (Homo sapiens) (P04062 whole entry, looked up): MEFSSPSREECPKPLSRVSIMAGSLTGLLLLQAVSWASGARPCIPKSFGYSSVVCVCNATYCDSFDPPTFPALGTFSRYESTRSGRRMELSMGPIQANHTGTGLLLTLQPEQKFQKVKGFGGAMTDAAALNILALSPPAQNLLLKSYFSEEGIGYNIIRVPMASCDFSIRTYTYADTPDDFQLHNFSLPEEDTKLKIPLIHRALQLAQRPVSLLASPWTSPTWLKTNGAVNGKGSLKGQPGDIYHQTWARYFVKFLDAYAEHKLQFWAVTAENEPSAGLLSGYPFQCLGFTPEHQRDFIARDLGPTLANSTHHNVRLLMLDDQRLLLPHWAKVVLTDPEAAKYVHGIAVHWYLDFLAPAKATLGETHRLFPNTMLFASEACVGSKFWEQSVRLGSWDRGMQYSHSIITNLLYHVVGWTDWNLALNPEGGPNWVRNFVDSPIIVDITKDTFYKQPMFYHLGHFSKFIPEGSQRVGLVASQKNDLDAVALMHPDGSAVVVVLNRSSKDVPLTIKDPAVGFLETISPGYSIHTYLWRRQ
Sequence of Cytochrome P450 1A2 (Homo sapiens) (P05177 whole entry, looked up): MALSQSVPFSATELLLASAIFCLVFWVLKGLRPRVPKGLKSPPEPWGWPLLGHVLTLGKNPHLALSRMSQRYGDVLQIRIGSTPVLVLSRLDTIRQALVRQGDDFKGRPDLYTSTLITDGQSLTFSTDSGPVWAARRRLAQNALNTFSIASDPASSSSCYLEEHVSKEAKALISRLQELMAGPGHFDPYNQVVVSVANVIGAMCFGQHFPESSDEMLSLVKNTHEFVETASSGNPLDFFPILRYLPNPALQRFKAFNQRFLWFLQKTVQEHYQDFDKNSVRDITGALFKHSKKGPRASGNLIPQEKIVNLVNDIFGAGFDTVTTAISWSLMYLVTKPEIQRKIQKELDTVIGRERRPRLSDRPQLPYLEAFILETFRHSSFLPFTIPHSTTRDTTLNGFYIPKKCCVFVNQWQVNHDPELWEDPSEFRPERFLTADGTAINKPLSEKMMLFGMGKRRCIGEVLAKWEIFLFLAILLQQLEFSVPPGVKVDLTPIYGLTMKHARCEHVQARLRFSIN
Sequence of Ubiquitin carboxyl-terminal hydrolase 1 (Homo sapiens) (O94782 whole entry, looked up): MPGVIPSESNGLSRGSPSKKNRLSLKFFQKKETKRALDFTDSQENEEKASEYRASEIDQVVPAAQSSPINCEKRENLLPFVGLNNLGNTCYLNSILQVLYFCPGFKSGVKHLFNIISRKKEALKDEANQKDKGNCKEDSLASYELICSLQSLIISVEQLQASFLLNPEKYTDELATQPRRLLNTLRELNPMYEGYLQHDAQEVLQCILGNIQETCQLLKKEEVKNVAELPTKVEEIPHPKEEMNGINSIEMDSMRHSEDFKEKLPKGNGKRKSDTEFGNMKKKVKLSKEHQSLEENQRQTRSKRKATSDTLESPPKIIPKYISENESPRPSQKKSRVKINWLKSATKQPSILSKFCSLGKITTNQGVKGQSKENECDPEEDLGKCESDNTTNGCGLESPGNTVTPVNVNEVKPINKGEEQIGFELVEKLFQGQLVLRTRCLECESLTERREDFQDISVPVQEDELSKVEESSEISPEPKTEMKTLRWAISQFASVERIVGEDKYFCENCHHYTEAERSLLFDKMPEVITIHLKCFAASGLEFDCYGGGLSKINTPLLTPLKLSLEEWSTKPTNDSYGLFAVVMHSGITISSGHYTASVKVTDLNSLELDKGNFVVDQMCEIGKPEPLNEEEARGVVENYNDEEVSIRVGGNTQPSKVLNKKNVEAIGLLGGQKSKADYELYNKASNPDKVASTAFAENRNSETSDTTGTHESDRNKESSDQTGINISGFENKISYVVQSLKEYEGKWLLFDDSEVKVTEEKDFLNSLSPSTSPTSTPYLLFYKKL
Sequence of Cytochrome P450 2C19 (Homo sapiens) (P33261 whole entry, looked up): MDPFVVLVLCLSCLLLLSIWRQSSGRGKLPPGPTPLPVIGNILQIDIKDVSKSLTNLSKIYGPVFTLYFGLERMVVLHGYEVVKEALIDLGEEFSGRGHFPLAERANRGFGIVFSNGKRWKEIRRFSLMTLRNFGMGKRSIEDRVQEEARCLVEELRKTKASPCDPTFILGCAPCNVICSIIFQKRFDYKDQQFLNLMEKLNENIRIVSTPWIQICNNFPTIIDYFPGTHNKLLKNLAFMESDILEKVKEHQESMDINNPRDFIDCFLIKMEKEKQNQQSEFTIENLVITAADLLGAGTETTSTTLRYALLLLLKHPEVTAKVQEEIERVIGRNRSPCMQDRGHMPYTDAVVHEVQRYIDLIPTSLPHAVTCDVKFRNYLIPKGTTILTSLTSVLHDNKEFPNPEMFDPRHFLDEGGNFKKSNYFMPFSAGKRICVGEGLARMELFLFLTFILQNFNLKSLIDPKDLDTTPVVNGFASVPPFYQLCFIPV

As to `c1ccc(Nc2ncnc3ccc(-c4cccnc4)cc23)cc1`, the Potency is > 11.4 µM (inactive) in assay [1]; 0.0794 µM (active) in [2]; > 46 µM (inactive) in assay [4]; > 46 µM (inactive) in [5]; 2.51 µM (active) in assay [8]. Further, the activity, negative = inhibition in assay [3] is 19.3% (inactive). The Potency result in assay [6], in assay [7], in assay [9] and in [10] was “inactive” throughout. The result in assay [11] and in [13] was inactive. In addition, in assay [12], the activity change, negative = inhibition was 7.8% (inactive). Further, the max response in assay [12] (setting [18]) was -20.7%; in assay [12] (setting [19]), -13.8%.
On to `O=C(Oc1ccccc1)N1CCC[C@@]2(CCN(c3ccncc3)C2)C1`, for which the figures for the Potency in assay [1], in [2] and in assay [14] were > 11.4 µM (inactive), 20 µM (active) and 5.01 µM (active), respectively. In assay [3], the activity, negative = inhibition is -2.61% (inactive). For the same compound, the Potency entry in assay [6], in [7] and in assay [9] was “inactive” each time. Also, in assay [12], the activity change, negative = inhibition is 4.19% (inactive). In addition, the max response was found to be 13.6% in [12] (setting [18]) and 23.8% in [12] (setting [19]). Moreover, the result in [13] was inactive.
As for `Cc1ccccc1-c1nc(NCc2cccnc2)c2ccccc2n1`, the activity change, negative = inhibition in assay [15] is -6.01% (inactive); in assay [16], -1.21% (inactive); in [12], 1.87% (inactive). The Potency is 0.501 µM (active) in [2]; > 46 µM (inactive) in assay [4]; > 46 µM (inactive) in assay [5]; 0.501 µM (active) in assay [8]; 28.2 µM (active) in assay [17]. In [3], the activity, negative = inhibition is 3.29% (inactive). Also, the Potency entry in [6], in [9] and in assay [10] was “inactive” each time. Also, the result in [11] and in assay [13] was inactive. Also, the max response in [12] (setting [18]) is -7.11%; in assay [12] (setting [19]), -4.19%.
`COc1ccc(CNc2cc(-c3ccccc3CN(C)C)ncn2)c(OC)c1`: the activity change, negative = inhibition in assay [15] is -0.546% (inactive); in assay [12], 3.53% (inactive). In addition, the Potency in assay [2] is 15.8 µM (active); in assay [4], > 46 µM (inactive); in assay [5] it was > 46 µM (inactive). The activity, negative = inhibition in [3] was 10.5% (inactive). The Potency result in [6], in [7], in assay [9], in assay [10] and in assay [17] was “inactive” each time. Further, the outcome in [11] and in assay [13] was inactive. Besides, the max response was found to be 8.17% in assay [12] (setting [18]) and 12.8% in [12] (setting [19]).
With `N#Cc1cccc(NC(=O)N2CC[C@@]3(CCCN(C(=O)c4ccco4)C3)C2)c1`, the activity change, negative = inhibition in assay [15] is -2.67% (inactive); in [16] it was 3.83% (inactive); in assay [12], 6.04% (inactive). The Potency result in [2], in assay [6], in [7] and in [9] was “inactive” each time. Moreover, in assay [3], the activity, negative = inhibition is -1.84% (inactive). The Potency in [5] is > 46 µM (inactive). In addition, the max response is 4.12% in assay [12] (setting [18]) and 14% in [12] (setting [19]). Further, the outcome in assay [13] was inactive.
Regarding `Cc1noc(C)c1-c1ccc2ncnc(NC3CC3)c2c1`, the values for the Potency in [1], in [4] and in assay [5] were > 11.4 µM (inactive), > 46 µM (inactive) and > 46 µM (inactive), respectively. Moreover, the Potency entry in assay [6], in assay [7], in assay [10] and in assay [17] was “inactive” in each case. In addition, the activity change, negative = inhibition in [12] was -8.16% (inactive). Moreover, the max response in [12] (setting [18]) is -21.4%; in assay [12] (setting [19]), -28.4%. Besides, the outcome in assay [13] was inactive.
